# Mcl1 Noxa PPI – Mcl-1/Noxa interaction inhibition; AID 1022; inhibition, % at 21.7 µM; TR-FRET Mcl-1/Noxa peptide binding, 2 h; 220,000 tested, 1.5% active;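 active = compounds that cut the protein-peptide binding signal by more than 50% relative to plate controls in a single-dose test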;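 note: His-tagged Mcl-1 with rhodamine Noxa BH3 peptide and terbium anti-His antibody; 0% = Mcl-1 plus Noxa peptide wells and 100% = peptide-only wells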
# Target sequence (Q07820 whole entry, looked up): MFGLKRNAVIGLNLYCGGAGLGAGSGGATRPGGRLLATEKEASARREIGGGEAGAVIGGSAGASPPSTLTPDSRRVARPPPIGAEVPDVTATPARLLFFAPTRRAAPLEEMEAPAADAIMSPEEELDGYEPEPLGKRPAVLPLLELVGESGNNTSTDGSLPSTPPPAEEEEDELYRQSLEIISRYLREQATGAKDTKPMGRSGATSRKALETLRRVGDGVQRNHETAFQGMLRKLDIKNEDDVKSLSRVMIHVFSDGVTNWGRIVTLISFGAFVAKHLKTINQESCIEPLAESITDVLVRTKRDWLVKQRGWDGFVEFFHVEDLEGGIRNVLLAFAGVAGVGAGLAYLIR
# NCF1 inh – blocks human p47phox regulatory protein of NADPH oxidases. P14598. p47phox/p22phox peptide binding, fluorescence polarization, 2 h. inhibition, % at 24.7 µM. 220,000 tested, 0.53% active. AID 1274;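 note: 0% = p47phox with labelled peptide and 100% = labelled peptide alone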
# 14-3-3 Bad inh – disrupts binding of bovine 14-3-3 zeta to phospho-Bad peptide | P63103 | inhibition, % at 21.7 µM | AID 781 | 220,000 tested, 0.71% active | TR-FRET 14-3-3zeta/Dy647-pBad peptide displacement, 1 h;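 active = inhibition above about 70%, limit read from the data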;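 note: 0% = full 14-3-3 plus peptide FRET controls and 100% = background without 14-3-3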
# Bim-Mcl-1 – human Bim-Mcl-1 interaction inhibition; Q07820; Bead-based flow cytometry, Bim peptide-Mcl-1 binding; inhibition, % at 10 µM; 190,000 tested, 0.1% active; in the data active = inhibition above about 40%;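 note: 0% = no compound tracer wells and 100% = peptide blocker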
# eIF4E-4G inh – blocks eIF4E binding to eIF4G; TR-FRET eIF4E-eIF4GI(517-606) binding, 2 h; inhibition, % at 21.7 µM; 220,000 tested, 0.37% active; AID 782;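 note: 0% = full FRET control wells and 100% = background wells lacking eIF4GI fragment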
# Mcl1 Bid PPI – Mcl-1/Bid interaction inhibition | Q07820 | inhibition, % at 21.7 µM | TR-FRET Mcl-1/Bid-Dy647 peptide binding, 1536-well | 220,000 tested, 0.97% active;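 active = compounds that cut the binding signal by more than half at the single screening dose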;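 note: His-tagged Mcl-1 with europium anti-His antibody binding Bid BH3 peptide; 0% = Mcl-1 plus peptide wells and 100% = peptide-only wells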
# * = called active by the depositor; . = no result given; [ ] = another dose, or the depositor's remark. An excerpt weighted towards active compounds, which were near 3.3% of everything screened.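 Rule for the calls, unless noted: active = inhibition above about 30% (limit read from the data); inactive = the rest.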
SMILES,Mcl1 Noxa PPI,NCF1 inh,14-3-3 Bad inh,Bim-Mcl-1,eIF4E-4G inh,Mcl1 Bid PPI
CCN(CC)c1ccc(NC(=O)CCNC(=O)c2ccco2)cc1,79.3*,-3.5,-19.8,-1.0,7.5,-73.8
CCn1c2ccccc2c2cc(NC(=O)c3ccc(=O)oc3)ccc21,39.9,-67.8,5.0,.,-2.7,10.2
C[N+](C)(C)C(Cc1c[nH]c2ccccc12)C(=O)[O-] (centres undefined),13.2,-13.2,-3.5,.,-19.5,-79.7
Cc1ccc(NC(=S)Nc2ccc3nc(-c4ccccn4)c(-c4ccccn4)nc3c2)cc1C,30.3,112.2*,-4.0,-8.0,-6.2,-44.7
Cc1ccc2cc(/C=N/NC(=O)CN3CCOCC3)c(Cl)nc2c1,5.6,6.4,-0.1,0.0,0.3,74.1*
COc1ccc(/C(=C/c2ccc(OC(F)F)c(OC)c2)C(=O)O)cc1OC,14.8,-11.4,2.7,-14.0,4.7,-14.7
O=C(NCc1ccc2c(c1)OCO2)C(=O)Nc1ccccc1,13.6,-6.3,-5.6,-2.0,0.3,-31.6
O=c1oc2ccccc2cc1-c1csc(NN=C2CCCCC2)n1,7.4,-11.2,-9.0,3.0,1.5,-45.4
Cc1ccccc1C(C(=O)NC1CCCCC1)N(C(=O)CNC(=O)c1ccco1)c1cccnc1 (centres undefined),-7.9,-2.6,0.2,0.0,1.2,-8.1
CCOC(=O)CSc1nnc(-c2cc(OC)c(OC)c(OC)c2)o1,3.9,3.9,1.3,0.0,1.0,-34.4
CCOC(=O)Cc1csc(NC(=O)Cc2ccc(Cl)cc2)n1,2.3,9.6,-8.1,.,-5.9,55.1*
COc1c2ccoc2nc2c(OC)c(OCC(OC(C)=O)C(C)(C)O)ccc12 (centres undefined),-4.7,161.1*,8.9,3.0,7.5,7.8
CCC1(O)CC(C(=O)OC)=NN1C(=O)c1ccccc1 (centres undefined),64.2*,-2.0,-13.4,-2.0,-1.9,-10.7
Cc1ccc(S(=O)(=O)c2c(N)n(/N=C/c3ccco3)c3nc4ccccc4nc23)cc1,16.8,-111.8,-4.6,-8.0,-4.1,-4.8
CCSc1cnn(-c2ccccc2)c(=O)c1SCC,0.3,-7.4,-1.9,-2.0,-5.8,-4.5
O=c1c2c3c(sc2n2c(=S)[nH]nc2n1-c1ccccc1)CCC3,9.8,-5.6,-4.0,.,37.6*,-53.5
Cc1ccc(-c2cc(-c3ccc4c(c3)OCO4)c(C#N)c(N)n2)o1,59.2*,2.5,0.4,2.0,-1.6,80.3*
CCc1ccc(-c2ccc(SCC(=O)Nc3nnc(C)s3)nn2)cc1,20.9,-9.3,0.8,3.0,2.5,4.8
COc1ccc(N2C(=O)CC(S/C(N)=N/N=C/c3ccnc4ccccc34)C2=O)cc1 (centres undefined),35.4,26.9,75.4*[fluorescence artefact?],-3.0,22.3,81.0*
CC(C(=O)NC(=O)NC1CCCCC1)N1CCN(C(c2ccccc2)c2ccccc2)CC1 (centres undefined),3.3,-4.8,-3.7,-3.0,2.5,-16.1
COc1cc(C(=O)NCc2cccc3ccccc23)cc(Cl)c1OC,-4.3,10.9,0.9,-2.0,-5.9,-3.5
Nc1ccc(Cc2ccc(N)c(O)c2)cc1O,87.1*,11.5,47.5,2.0,20.9,27.3
CCOc1ccc2nc(NC(=O)/C=C/c3ccc4c(c3)OCO4)sc2c1,56.2*,-26.1,39.5,0.0,15.8,59.8*
CC(C)CN1CCN(Cc2cccc3cccnc23)CC1CCO (centres undefined),9.4,-3.8,-6.0,-4.0,-1.7,-37.6
COc1ccc(C(=O)NCC(=O)NCC(c2ccco2)N(C)C)cc1OC (centres undefined),23.3,-12.8,0.6,-7.0,-1.1,-20.9
SMILES,Mcl1 Noxa PPI,NCF1 inh,14-3-3 Bad inh,Bim-Mcl-1,eIF4E-4G inh,Mcl1 Bid PPI
Cc1ccc(S(=O)(=O)N2C(=O)/C(=C3\SC(=S)NC3=O)c3ccccc32)cc1,70.4*,-1.0,3.9,.,-2.0,-65.5
CCOC(=O)c1cc(C#N)c(N2CCN(c3ccc(OC)cc3)CC2)[nH]c1=O,14.1,-19.3,-3.4,-3.0,-1.2,-40.9
COC(=O)c1ccc(OCc2cc(=O)n3ccsc3n2)cc1,28.5,-8.0,56.4,-5.0,5.7,65.0*
CC1CCCC(NC2CCCCNC2=O)C1 (centres undefined),-10.8,-4.9,10.6,2.0,1.8,83.1*
Cc1ccc(S(=O)(=O)N(C)c2ccc(OCC(=O)Nc3cccc(-n4cnnn4)c3C)cc2)cc1,-32.4,-34.3,3.9,.,-2.6,-9.7
Clc1ccccc1CN1CCc2sccc2C1,15.8,-8.5,-0.7,-3.0,1.7,88.3*
